Laboratory results from PubChem BioAssay AID743330 (NMMLSC, 2014).
Active and inactive are the calls of the source. No rule for the calls is given here.

Test system: Rab7
Assay: GTPase panel EC50 shift with labeled GTP level, profiling panel, mechanism study, biochemical, four GTPases, bead flow cytometry (AID 743330)
Details: bead-based flow cytometry, fluorescent GTP binding to GTPases

Row | Structure (SMILES) | EC50
1 | CCC1(C)Cc2c(sc(NC(=S)NC(=O)c3ccccc3)c2C(=O)O)CO1 (configuration not stated) | 7 nM (active)
2 | CC1(C)Cc2c(sc(NC(=S)NC(=O)c3ccc(F)cc3)c2C(=O)O)CO1 | 33 nM (active)
